Results: PubChem BioAssay AID1159580 (chemical genetic matrix, 2015)
“And” between values parts separate entries of the source, which are not always exact repeats. Equal entries are not always repeated. In all, about 5,500 compounds went through this assay and about 2,000 (36%) were called active. About 18% were inconclusive and are not listed. Cut-off read from the data, not from the text of the source: active = normalized growth mostly below about 0.91 (no sharp cut-off); inconclusive = no clear call, values can overlap the other calls; inactive = mostly above about 0.92. The list shows a part of the results.

Test: chemical genetic growth profiling, strain panel (AID 1159580);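 note: tested at 20 µM; growth read once vehicle control cultures reached saturation at 30 °C; 1 = growth at the plate median or of vehicle wells; lower values mean less growth of the strain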
Conditions: S. cerevisiae deletion strains, growth OD

Measured: normalized growth

CN1C(C(=O)Nc2ccccn2)=C(O)c2ccccc2S1(=O)=O
inactive: locus YAL013W, strain DEP1, hits give low values 0.977 and 0.995 | locus YAL021C, strain ccr4, hits give low values 0.977 | locus YAL026C, strain drs2, hits give low values 0.964 | locus YAL030W, strain snc1, hits give low values 0.944 | locus YAL040C, strain CLN3, hits give low values 1 | locus YBL061C, strain skt5, hits give low values 0.966 | locus YBR009C, strain hhf1, hits give low values 0.932 | locus YBR021W, strain FUR4, hits give low values 0.994 | locus YBR023C, strain chs3, hits give low values 0.982 | locus YBR171W, strain sec66, hits give low values 0.922 | locus YBR229C, strain ROT2, hits give low values 0.965 | locus YBR231C, strain swc5, hits give low values 0.953 | locus YBR279W, strain paf1, hits give low values 0.979 | locus YCL011C, strain gbp2, hits give low values 0.956 | locus YCL016C, strain dcc1, hits give low values 0.969 | locus YCL029C, strain bik1, hits give low values 0.955 | locus YCL061C, strain MRC1 (second series), hits give low values 0.997 | locus YCL069W, strain vba3, hits give low values 0.961 | locus YCR088W, strain abp1, hits give low values 0.968 | locus YDL005C, strain med2, hits give low values 0.964 | locus YDL035C, strain GPR1, hits give low values 1.01 | locus YDL040C, strain nat1, hits give low values 0.966 | locus YDL074C, strain BRE1, hits give low values 0.992 | locus YDL101C, strain DUN1, hits give low values 0.997 | locus YDL134C, strain PPH21, hits give low values 0.98 | locus YDL185W, strain tfp1, hits give low values 0.922 | locus YDL192W, strain arf1, hits give low values 0.966 | locus YDR001C, strain nth1, hits give low values 0.956 | locus YDR069C, strain doa4, hits give low values 0.984 | locus YDR101C, strain arx1, hits give low values 0.966 | locus YDR137W, strain rgp1, hits give low values 0.918 | locus YDR150W, strain NUM1, hits give low values 0.971 | locus YDR159W, strain sac3, hits give low values 0.966 | locus YDR162C, strain NBP2, hits give low values 0.991 | locus YDR195W, strain ref2 0.962 | locus YDR297W, strain sur2, hits give low values 0.945 | locus YDR318W, strain mcm21, hits give low values 0.944 | locus YDR334W, strain swr1, hits give low values 0.974 | locus YDR335W, strain msn5, hits give low values 0.97 | locus YDR363W, strain ESC2, hits give low values 1.02 | locus YDR388W, hits give low values 0.953 | locus YDR502C, strain sam2, hits give low values 0.957 | locus YEL003W, strain gim4, hits give low values 0.946 | locus YEL037C, strain rad23, hits give low values 0.976 | locus YEL061C, strain CIN8 (second series), hits give low values 0.978 | locus YEL061C, strain CIN8, hits give low values 0.977 | locus YER002W, strain NOP16, hits give low values 0.979 | locus YER015W, strain faa2, hits give low values 0.961 | locus YER016W, strain bim1, hits give low values 0.976 | locus YER110C, hits give low values 0.97 | locus YER111C, strain swi4, hits give low values 0.958 | locus YER155C, strain BEM2 (second series), hits give low values 0.882 | locus YER155C, strain BEM2, hits give low values 0.962 | locus YER167W, strain BCK2, hits give low values 0.968 | locus YFR010W, strain ubp6, hits give low values 0.971 | locus YGL078C, strain dbp3, hits give low values 0.959 | locus YGL086W, strain mad1, hits give low values 0.95 | locus YGL167C, strain pmr1, hits give low values 0.937 | locus YGL173C, strain kem1, hits give low values 0.957 | locus YGL227W, strain vid30, hits give low values 0.964 | locus YGL240W, strain doc1, hits give low values 0.949 | locus YGL248W, strain PDE1, hits give low values 0.984 | locus YGL253W, strain hxk2, hits give low values 0.961 | locus YGR078C, strain PAC10, hits give low values 0.975 | locus YGR135W, strain pre9, hits give low values 0.958 | locus YGR229C, strain SMI1, hits give low values 0.98 and 1.02 | locus YGR252W, strain gcn5, hits give low values 0.99 | locus YHR013C, strain ard1, hits give low values 0.91 | locus YHR027C, strain rpn1, hits give low values 0.982 | locus YHR030C, strain SLT2, hits give low values 0.972 and 0.968 | locus YHR079C, strain IRE1 (second series), hits give low values 0.96 | locus YHR079C, strain IRE1, hits give low values 0.947 | locus YHR094C, strain hxt1, hits give low values 0.956 | locus YHR129C, strain ARP1, hits give low values 0.97 | locus YHR142W, strain chs7, hits give low values 0.951 | locus YHR200W, strain rpn10, hits give low values 0.972 | locus YIL066C, strain RNR3, hits give low values 0.99 | locus YIL073C, strain SPO22, hits give low values 0.985 | locus YIL125W, strain kgd1, hits give low values 0.946 | locus YIR030C, strain dcg1, hits give low values 0.959 | locus YJL092W, strain hpr5, hits give low values 0.962 | locus YJL095W, strain BCK1 (second series), hits give low values 0.951 | locus YJL095W, strain BCK1, hits give low values 0.971 and 0.957 | locus YJL115W, strain asf1, hits give low values 0.985 | locus YJL134W, strain LCB3, hits give low values 0.967 | locus YJL154C, strain vps35, hits give low values 0.962 | locus YJL164C, strain tpk1, hits give low values 0.951 | locus YJL168C, strain set2, hits give low values 0.938 | locus YJL187C, strain SWE1 (second series), hits give low values 0.999 | locus YJR043C, strain POL32, hits give low values 0.995 | locus YJR066W, strain TOR1, hits give low values 0.918 | locus YJR075W, strain HOC1, hits give low values 0.991 and 1
active: locus YDR392W, strain spt3, hits give low values 0.539 | locus YJL129C, strain trk1, hits give low values 0.679 | locus YJL166W, strain qcr8, hits give low values 0.898
